{"source": "PubChem BioAssay (Tox21)", "note": "Results filed as inconclusive are left out. Entries that show only a call come without a potency. The source made the active and inactive calls. Calls come from the whole dose curve; as a rule, active = well fitted inhibition curve with a large enough effect in the repeat runs; inconclusive = weak or mixed curves, or effect the other way; inactive = no such curve, though single readings can be large or run the other way.", "data": [{"test": "qHTS assay to identify small molecule antagonists of the retinoic acid receptor (RAR) signaling pathway (AID 1159552; note: nearly all actives have a fitted effect of over 50% in size)", "conditions": "C3RL4 RARE luciferase reporter, retinol-stimulated, 6 h; series mostly up to 92.4 µM", "summary_of_the_method": "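Quantitative HTS in C3RL4 RARE-luciferase reporter cells. Compounds were added with 1 uM (final) retinol; luminescence was read after 6 hr.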", "values": [{"smiles": "O=S(=O)(Oc1ccc(Cl)cc1Cl)c1ccccc1", "Potency": "inactive"}, {"smiles": "CCCCCCCCCC(=O)O", "Potency": "inactive"}, {"smiles": "C[C@@H](O)[C@H]1C(=O)N2C(C(=O)O)=C(S[C@@H]3CN[C@H](C(=O)N(C)C)C3)[C@H](C)[C@H]12", "Potency": "inactive"}, {"smiles": "Nc1c(S(=O)(=O)O)cc(Br)c2c1C(=O)c1ccccc1C2=O", "Potency": "inactive"}, {"smiles": "CCC(=O)O", "Potency": "inactive"}, {"smiles": "O=Nc1ccc(O)cc1", "Potency": "inactive"}, {"smiles": "c1ccc2ccccc2c1", "Potency": "inactive"}, {"smiles": "COC(=O)Nc1nc2ccc(Sc3ccccc3)cc2[nH]1", "Potency": "inactive"}, {"smiles": "Nc1cc(-c2ccncc2)c[nH]c1=O", "Potency": "inactive"}, {"smiles": "CCCCCCCCCCCCOCC1CO1", "note": "(stereo unspecified)", "Potency": "inactive"}, {"smiles": "CCOC(=O)[C@H](CCc1ccccc1)N[C@@H](C)C(=O)N1Cc2ccccc2C[C@H]1C(=O)O", "Potency": "inactive"}, {"smiles": "C=C1C2CCC(C2)C1(C)C", "note": "(stereo unspecified)", "Potency": "inactive"}, {"smiles": "Cc1cc(=O)[nH]c(C(C)C)n1", "Potency": "inactive"}, {"smiles": "COCC(=O)O", "Potency": "inactive"}, {"smiles": "OC1CCCC1", "Potency": "inactive"}, {"smiles": "COC(=O)c1ccc(C(=O)OC)cc1", "Potency": "inactive"}]}]}
